{"source": "PubChem BioAssay AID1259416", "about": "(Broad Institute, 2018)", "note": "Values joined by “and” are separate entries in the source; they are usually repeats but may differ in a detail not shown here. Equal values may be shown once. About 2,600 (3.8%) of roughly 69,000 compounds were called active. This is one part of a sample in which actives are shown more often than they occur. Cut-off read from the data, not from the text of the source: active = activity change below about -70% (passing the limit was not always enough); inconclusive = no clear call, values can overlap the other calls. Some compounds were tested as several samples or in several runs, with calls that do not always agree.", "data": [{"experiment": "T. gondii growth inhibition with IFN-gamma, primary screen, cell-based (AID 1259416);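 note: host cells are HeLa cells infected with Toxoplasma gondii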", "details": "Toxoplasma gondii growth in IFN-gamma-treated host cells; stronger effect = lower value; concentration not given here", "values": [{"smiles": "CC[N+]1(C)CCCC(OC(=O)C(O)(c2ccccc2)c2ccccc2)C1", "note": "(stereo not drawn)", "activity change, negative = inhibition": "-81.7% (active) and 11.1% (inactive) and 46.8% (inactive)"}, {"smiles": "CC(C)c1ccc(NC(=O)c2cc3cccnc3n(Cc3ccc(Cl)cc3)c2=O)cc1", "activity change, negative = inhibition": "70.6% (inactive)"}, {"smiles": "C=CCNC(=O)c1cn(Cc2ccc(C)o2)cc(C(=O)N2CCCCCCC2)c1=O", "activity change, negative = inhibition": "-1.9% (inactive)"}, {"smiles": "CO[C@@H]1CCN(C(=O)c2ccc(C)cn2)[C@H]2CN(CC3CC3)C[C@@H]12", "activity change, negative = inhibition": "294% (inactive)"}, {"smiles": "Cc1cc(C)cc(NC(=O)c2c(O)c3cccnc3n(Cc3ccccc3)c2=O)c1", "activity change, negative = inhibition": "135% (inactive)"}, {"smiles": "CC(C)N1C[C@H]2CN(C(=O)c3cccs3)C[C@@H]2C1", "activity change, negative = inhibition": "13.5% (inactive)"}, {"smiles": "CCN1CCO[C@@H]2CN(Cc3ccc4ccccc4n3)C[C@H]2C1", "activity change, negative = inhibition": "-44.8% (inactive)"}, {"smiles": "COc1ccc(OC)c(NC(=O)c2cc3cccnc3n(Cc3ccccc3F)c2=O)c1", "activity change, negative = inhibition": "10.9% (inactive)"}, {"smiles": "C/C=C/c1ccc(C2[C@@H]3CN(S(C)(=O)=O)C[C@H]2N3)cc1", "note": "(stereo partly drawn)", "activity change, negative = inhibition": "4.19% (inactive)"}, {"smiles": "c1ccc2c(c1)[I+]c1ccccc1-2", "activity change, negative = inhibition": "-75.9% (active) and -69.4% (inactive)"}, {"smiles": "CC(Cc1ccccn1)N(C)Cc1ncc[nH]1", "note": "(stereo not drawn)", "activity change, negative = inhibition": "15.6% (inactive)"}, {"smiles": "O=C(Nc1cccc(F)c1)N1CC2CNC(C2)C1", "note": "(stereo not drawn)", "activity change, negative = inhibition": "-49% (inactive)"}, {"smiles": "c1cc(-c2cccc3c2CCNC3)cc(-n2cnnc2)c1", "activity change, negative = inhibition": "-1.55% (inactive)"}, {"smiles": "CCc1cnc(C)nc1N1CCC2(CC1)CN(C)CCN2C", "activity change, negative = inhibition": "-5.22% (inactive)"}, {"smiles": "CNC(=O)[C@H]1CC2CN(C(=O)Cc3cccs3)CC2N1C", "note": "(stereo partly drawn)", "activity change, negative = inhibition": "-9.27% (inactive)"}, {"smiles": "COc1ccc(CN2CCCC23CCCN(C(=O)Cc2ccc(Cl)cc2)C3)cc1F", "note": "(stereo not drawn)", "activity change, negative = inhibition": "84.8% (inactive)"}, {"smiles": "CC(=O)O[C@H]1CC[C@@]2(C)C(=CCC3C2CC[C@]2(C)C(=O)CCC32)C1", "note": "(stereo partly drawn)", "activity change, negative = inhibition": "-55.1% (inactive)"}, {"smiles": "COc1ccc(NC(=O)c2cc3cccnc3n(Cc3ccc(Cl)cc3)c2=O)c(OC)c1", "activity change, negative = inhibition": "113% (inactive)"}, {"smiles": "CC(NC(=O)c1c(O)c2cccnc2n(Cc2ccccc2)c1=O)c1ccccc1", "note": "(stereo not drawn)", "activity change, negative = inhibition": "-120% (active)"}, {"smiles": "CC(C)(Cc1c[nH]c2ccc(Cl)cc12)NCCOc1ccccc1OCC1CC1", "activity change, negative = inhibition": "-75.1% (active) and -81.3% (active)"}, {"smiles": "Cc1nc(N2CCCN3CCC[C@H]3C2)c2cnn(C)c2n1", "activity change, negative = inhibition": "2.34% (inactive)"}, {"smiles": "CN1CCC2(COCc3cnc(NCc4ccco4)nc32)C1", "note": "(stereo not drawn)", "activity change, negative = inhibition": "-59.4% (inactive)"}, {"smiles": "O=C(Nc1ccccc1)c1c(O)c2cccnc2n(Cc2ccccc2)c1=O", "activity change, negative = inhibition": "-29% (inactive)"}, {"smiles": "COc1cc([C@@H]2c3cc4c(cc3[C@H](OC(C)=O)[C@H]3COC(=O)[C@H]23)OCO4)cc(OC)c1OC", "activity change, negative = inhibition": "-81.8% (active)"}, {"smiles": "COc1ccc2c(c1)C1(CCN(C(=O)C(C)(C)NC(=O)OCc3ccccc3)CC1)CC2CC(=O)O", "note": "(stereo not drawn)", "activity change, negative = inhibition": "0.749% (inactive)"}, {"smiles": "CCCCCCCCCCCCCC(=O)O[C@@H]1[C@@H](C)[C@@]2(O)[C@@H](C=C(CO)C[C@]3(O)C(=O)C(C)=C[C@@H]23)[C@@H]2C(C)(C)[C@]12OC(C)=O", "activity change, negative = inhibition": "-78.2% (active) and -67.3% (inactive)"}, {"smiles": "CN(Cc1ncc[nH]1)C1CCC2(CCNCC2)CC1", "activity change, negative = inhibition": "-23.6% (inactive)"}, {"smiles": "CCc1ccc(NC(=O)c2cc3cccnc3n(Cc3ccccc3F)c2=O)cc1", "activity change, negative = inhibition": "49.4% (inactive)"}]}]}
